# FAS TE block: FAS thioesterase domain inhibitors, primary screen, biochemical, fluorescence intensity, uHTS. 360,000 compounds, 0.67% hits. recombinant FAS-TE, OMFH fluorogenic substrate, fluorescence endpoint. AID 602261, 2012. inhibition, % at 15 µM. Fatty acid synthase (Homo sapiens), P49327;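 active means compounds whose normalised, plate-corrected inhibition of enzyme fluorescence in the single-dose primary screen is 50% or more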;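 further: 0% = DMSO with enzyme and 100% = substrate without enzyme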
# Target sequence (P49327 whole entry, looked up, the tested form may be a part): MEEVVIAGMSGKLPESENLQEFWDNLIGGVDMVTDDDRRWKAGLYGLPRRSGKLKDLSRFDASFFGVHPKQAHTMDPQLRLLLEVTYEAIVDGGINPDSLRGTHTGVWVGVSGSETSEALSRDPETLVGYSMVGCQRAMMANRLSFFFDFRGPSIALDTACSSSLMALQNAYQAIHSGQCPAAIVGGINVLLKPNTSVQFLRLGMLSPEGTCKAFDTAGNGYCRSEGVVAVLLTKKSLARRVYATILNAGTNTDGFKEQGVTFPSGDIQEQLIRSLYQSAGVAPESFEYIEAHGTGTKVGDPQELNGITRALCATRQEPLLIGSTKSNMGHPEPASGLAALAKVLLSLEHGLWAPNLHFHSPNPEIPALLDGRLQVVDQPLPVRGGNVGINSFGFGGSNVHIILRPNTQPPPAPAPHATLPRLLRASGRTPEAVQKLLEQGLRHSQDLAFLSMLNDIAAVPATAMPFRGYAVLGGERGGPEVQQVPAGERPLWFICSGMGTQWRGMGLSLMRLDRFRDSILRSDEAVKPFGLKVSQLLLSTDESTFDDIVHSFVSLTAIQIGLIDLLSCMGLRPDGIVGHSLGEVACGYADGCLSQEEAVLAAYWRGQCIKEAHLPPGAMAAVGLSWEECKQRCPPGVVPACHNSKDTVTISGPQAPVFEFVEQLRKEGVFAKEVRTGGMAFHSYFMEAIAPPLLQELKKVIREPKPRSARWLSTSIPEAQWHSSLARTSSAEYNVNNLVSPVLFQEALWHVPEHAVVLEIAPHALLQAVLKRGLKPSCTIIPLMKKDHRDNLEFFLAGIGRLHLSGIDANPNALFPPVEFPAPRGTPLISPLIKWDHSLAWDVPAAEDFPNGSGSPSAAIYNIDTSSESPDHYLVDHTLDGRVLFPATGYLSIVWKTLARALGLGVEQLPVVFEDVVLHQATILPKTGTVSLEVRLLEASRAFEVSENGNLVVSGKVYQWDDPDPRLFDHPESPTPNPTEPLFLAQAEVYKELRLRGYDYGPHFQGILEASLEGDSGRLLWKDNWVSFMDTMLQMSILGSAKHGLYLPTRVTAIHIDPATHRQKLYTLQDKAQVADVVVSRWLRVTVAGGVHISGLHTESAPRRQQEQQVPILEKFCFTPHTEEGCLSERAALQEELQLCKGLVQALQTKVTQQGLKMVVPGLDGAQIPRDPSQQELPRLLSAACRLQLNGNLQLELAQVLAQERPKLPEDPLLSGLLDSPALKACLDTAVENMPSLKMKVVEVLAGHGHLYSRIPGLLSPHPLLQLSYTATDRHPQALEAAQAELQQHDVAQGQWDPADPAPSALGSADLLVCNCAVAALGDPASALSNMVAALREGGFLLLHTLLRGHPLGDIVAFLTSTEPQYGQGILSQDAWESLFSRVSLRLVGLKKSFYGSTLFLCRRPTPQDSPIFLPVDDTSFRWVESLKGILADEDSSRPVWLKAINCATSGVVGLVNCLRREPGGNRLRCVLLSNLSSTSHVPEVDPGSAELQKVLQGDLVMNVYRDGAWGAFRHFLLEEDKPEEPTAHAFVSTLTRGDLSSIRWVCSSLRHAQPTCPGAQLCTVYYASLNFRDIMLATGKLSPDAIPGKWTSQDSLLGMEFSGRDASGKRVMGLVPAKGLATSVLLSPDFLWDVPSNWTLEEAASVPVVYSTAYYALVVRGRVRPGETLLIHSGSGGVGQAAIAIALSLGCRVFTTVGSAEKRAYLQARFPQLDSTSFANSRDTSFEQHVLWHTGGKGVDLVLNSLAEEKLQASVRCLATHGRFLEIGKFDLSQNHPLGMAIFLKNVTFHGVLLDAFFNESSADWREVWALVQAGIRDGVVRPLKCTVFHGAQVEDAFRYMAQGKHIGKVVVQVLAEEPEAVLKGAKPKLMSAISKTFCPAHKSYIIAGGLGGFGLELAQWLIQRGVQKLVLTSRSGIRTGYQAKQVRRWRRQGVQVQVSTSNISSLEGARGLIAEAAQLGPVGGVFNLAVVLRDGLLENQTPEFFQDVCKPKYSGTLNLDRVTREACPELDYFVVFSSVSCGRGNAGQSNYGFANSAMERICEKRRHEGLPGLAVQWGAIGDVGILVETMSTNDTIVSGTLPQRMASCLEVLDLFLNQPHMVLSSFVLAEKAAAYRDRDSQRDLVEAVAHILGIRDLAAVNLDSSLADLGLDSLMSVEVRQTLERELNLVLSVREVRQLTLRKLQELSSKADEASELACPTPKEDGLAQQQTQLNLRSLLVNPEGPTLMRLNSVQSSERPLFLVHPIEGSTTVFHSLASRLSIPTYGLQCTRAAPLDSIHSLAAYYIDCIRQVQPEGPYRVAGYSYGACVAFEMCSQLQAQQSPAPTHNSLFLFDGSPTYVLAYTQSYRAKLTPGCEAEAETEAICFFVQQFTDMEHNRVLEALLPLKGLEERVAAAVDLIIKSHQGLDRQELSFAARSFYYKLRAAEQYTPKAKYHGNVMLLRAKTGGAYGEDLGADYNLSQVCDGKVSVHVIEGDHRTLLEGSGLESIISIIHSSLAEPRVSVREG
# SUMO Mot1 rescue: yeast Mot1-301 growth rescue at high temperature, primary screen, SUMOylation pathway inhibitor project, S. cerevisiae, ATP luminescence, 38.5C | S. cerevisiae Mot1-301 growth rescue; percent above DMSO median, 100 means doubled | growth rescue, % at 18.8 µM | 320,000 compounds, 1% hits;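 active means every valid replicate shows activation above 250% relative to neutral control wells; inactive means the rest, any valid replicate at or below 250%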;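 further: OY570 slx delta 5 strain wells were the positive control but not used for scaling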
# aDG glyco up: activators of alpha-DG glycosylation, primary screen, uHTS, Pro5-aDG cells, AlphaScreen. alpha-DG glycosylation AlphaScreen (IIH6); 0% Pro5, 100% B10-LARGE cell signal. activation, % at 10 µM. 360,000 compounds, 0.22% hits;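 active means activation of at least 8% versus controls, or a plate z-score of at least 8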;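 further: Pro5 are CHO cells carrying HIG-tagged alpha-DG that lacks glycosylation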
# H9c2 protect: cardioprotection against H2O2-induced cell death, primary screen, uHTS, H9c2 cells, ATPLite luminescence. H9c2 cardiomyocytes, H2O2 injury protection, 2 h. protection from H2O2 cell death, % at 20 µM. 360,000 compounds, 0.63% hits;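 active means compounds giving at least 50% protection of heart cells from peroxide-induced death in the single-dose screen, raw or plate-pattern-corrected value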;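 further: 0% = DMSO wells with peroxide and 100% = DMSO wells without peroxide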
# CR mimetic SO: reduction of superoxide in aged yeast, primary screen, HTS; S. cerevisiae aged cells, superoxide DHE fluorescence; active compounds read low; superoxide response (% of plate mean), % at 10 µM; 330,000 compounds, 0.18% hits; AID 2690, 2010;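 active means superoxide response under a set limit, about three screen SD below normal, cut at about 65% in these data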;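 further: yeast aged for seven days with compound at 30 °C before DHE staining; 100% = average MFI of all compound-treated wells on the plate with controls excluded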
# MPTP block: mitochondrial permeability transition pore inhibitors, primary screen, biochemical, isolated mouse mitochondria, absorbance; Ca2+ swelling absorbance, 30 min; 360,000 compounds, 1.4% hits; inhibition, % at 10 µM;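 active means inhibition of 50% or more, scaled per plate between neutral and stimulator controls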;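 further: 0% = DMSO wells given calcium and 100% = 1 mM EGTA wells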
# Mot1 SUMO dose: growth restoration of Mot1-301 yeast on galactose, dose response, SUMO pathway inhibitor project, whole organism, S. cerevisiae, ATP luminescence, cherry-picked samples; shares compounds with SUMO Mot1 rescue; growth activity, percent, % at 42 µM; 2,300 tested, under 10 active; S. cerevisiae Mot1-301 galactose growth, 24 h; -100 = growth of slx-deleted rescue strain;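 active means Signal drops as the depositor expects, and the fitted half-maximal dose is no more than ten times the top valid tested dose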;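 further: more negative values mean stronger growth rescue toward the control strain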
# * hit, by the source's call; i = inactive; . = no result given; + = active, no number; [ ] = remark or other dose. Compounds with a hit are over-represented: about 3.8% of the library has one in this group of screens.
SMILES,FAS TE block,SUMO Mot1 rescue,aDG glyco up,H9c2 protect,CR mimetic SO,MPTP block,Mot1 SUMO dose
CCCc1cc(=O)n2[nH]c(-c3ccc(C)cc3)cc2n1,-5.9,11.2,-0.2,-3.6,90.9,-3.3,.
O=C(NCc1nc(-c2ccccc2)no1)c1cccs1,-1.2,499.4*,-0.1,-3.4,108.9,1.1,-1.2
CCS(=O)(=O)N1CCC(C(=O)NCCCN2CCN(c3ccccc3F)CC2)CC1,-7.6,481.4*,0.0,-0.6,88.6,-0.2,0.6
COC(=O)[C@]12CCCCC=C1N(CCc1ccc(OC)c(OC)c1)C(=O)[C@H](CC(=O)NCCCCc1ccccc1)C2,.,.,0.2,.,.,-1.1,.
CCOc1c(Cl)cc(CNCC(O)c2ccccc2)cc1OC (stereo not given),-9.1,613.8*,0.0,3.8,89.5,-1.3,0.2
N#CCCN(Cc1cccnc1)C(=O)Nc1cccc(Cl)c1,0.7,+,-0.3,0.3,94.6,-1.4,0.3
CCOCCCNC(=O)C(c1ccc(OC)cc1)N(Cc1ccc2c(c1)OCO2)C(=O)CNC(C)=O (stereo not given),-4.2,442.0*,0.5,0.5,101.7,-0.1,0.9
COc1ccc(NC(=O)C2CCCN(C(=O)Nc3cccc(OC)c3)C2)cc1 (stereo not given),0.3,380.9*,-0.1,2.2,91.3,0.1,0.0
C[C@]12CCC(=O)CC1=CCC1C3CC=C(C#N)[C@@]3(C)CC[C@@]12O (stereo not given in full),-5.3,37.2,-0.1,-2.7,108.6,-0.4,.
COc1ccc(OC)c(C(=O)c2c(C)oc3cc([N+](=O)[O-])c(O)c([N+](=O)[O-])c23)c1,0.8,-1.1,0.1,-3.9,i,1.6,.
O=c1c2c(nc3n1CCS3)c1cc(F)ccc1n2Cc1cc(=O)n2cc(Cl)ccc2n1,.,-1.1,.,.,116.7,.,.
O=C(CN(Cc1ccc(Cl)cc1)C(=O)CNS(=O)(=O)c1ccccc1)NCC1CCCO1 (stereo not given),-2.9,8.2,0.0,1.4,86.2,-0.7,.
C=CCN1C(=O)c2cccc3c(N4CCCCC4)ccc(c23)C1=O,-166.7,-7.5,3.0,-15.4,96.4,1.1,.
COc1ccc2cc(C#N)c(Nc3cccc(F)c3)nc2c1,1.4,572.1*,-0.4,-3.4,119.9,1.1,0.2
COc1ccccc1-c1nc2ccccc2nc1-c1ccccc1OC,6.1,394.9*,0.2,2.1,69.8,2.3,-0.5
COc1ccc(C2=CCN3CCCCC3C2)c(-c2ccc(OC)c(OC)c2)c1 (stereo not given),-7.7,-1.4,-0.1,6.4,102.2,0.1,.
Cc1nc2ccccc2c(=O)n1CC(=O)N1CCOCC1,-3.4,686.7*,0.0,-21.0,87.7,3.0,1.1
CC[C@@]12C(=O)N(c3cccc(Cl)c3)C(=O)N1[C@H](c1cccc(C)c1)[C@@H]1C(=O)N(Cc3ccccc3)C(=O)[C@@H]12,16.8,-27.8,0.0,3.5,100.8,0.9,.
COc1ccc(-n2c(SCC(=O)NCC3CCCO3)nc3c(c2=O)SCC3)cc1OC (stereo not given),-8.5,672.0*,0.3,4.4,95.2,-2.4,-0.4
CC(=O)Nc1ccc(-c2csc(NC(=O)C3CC(=O)N(c4ccc5c(c4)OCCO5)C3)n2)cc1 (stereo not given),-23.1,508.0*,-0.1,4.3,106.3,1.2,-0.6
COC(=O)c1cc(N=Nc2c(C)[nH]c3ccccc23)cc(C(=O)OC)c1,-5.8,945.0*,-0.4,-2.1,97.0,10.4,0.5
CCOC(=O)N(C)c1c(CC)nc2c(OCc3ccccc3)cccn12,-4.7,.,0.0,2.7,.,-0.9,.
c1ccc(-c2csc3ncnc(NCCCN4CCOCC4)c23)cc1,-9.7,-4.8,0.1,-9.2,100.0,6.4,.
O=C(c1cc2c(ccc3ccccc32)oc1=O)N1CCCC1,-7.8,495.2*,-0.3,-5.1,95.1,-0.8,0.2
COC(=O)c1sccc1NC(=O)c1ccc(C(C)C)cc1,29.7,-7.4,0.1,-11.0,93.4,0.2,.
CN1CCN(NC(=O)c2ccc(Br)s2)CC1,-3.3,8.8,-0.1,-0.3,108.7,-0.6,.

# Screens from PubChem BioAssay.
